# The list is not random: actives were taken first. Their share in the collection is about 6%.
# D1 PAM = enhances dopamine response at the human D1 receptor; P21728; HEK293 TREx D1 cells, calcium flux, dopamine EC20 potentiation; potentiation, % at 10 µM; actives 0.036% (n = 360,000); AID 504651; in the data active = potentiation above about 30%; note: 0% is about no effect
# Target sequence (P21728 whole entry, looked up): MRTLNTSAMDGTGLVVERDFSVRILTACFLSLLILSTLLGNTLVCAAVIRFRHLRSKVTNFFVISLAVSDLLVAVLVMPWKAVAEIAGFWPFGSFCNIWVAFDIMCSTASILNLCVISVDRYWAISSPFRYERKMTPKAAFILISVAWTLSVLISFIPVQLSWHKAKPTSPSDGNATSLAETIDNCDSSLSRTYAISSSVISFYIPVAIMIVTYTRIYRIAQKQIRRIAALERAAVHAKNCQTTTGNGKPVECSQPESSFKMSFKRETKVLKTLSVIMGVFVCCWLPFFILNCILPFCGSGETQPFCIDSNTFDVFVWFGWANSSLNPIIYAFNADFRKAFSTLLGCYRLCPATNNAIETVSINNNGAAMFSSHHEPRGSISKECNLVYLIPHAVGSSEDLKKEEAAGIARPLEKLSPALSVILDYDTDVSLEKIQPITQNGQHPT
# D1 antag = blocks dopamine activation of the human D1 receptor; P21728; HEK293 TREx D1 cells, calcium flux, dopamine EC80; hits give low values; activity change, negative = inhibition, % at 10 µM; actives 3.2% (n = 360,000); AID 504652; in the data active = activity change below about -30%; note: % is set by controls: 0 for no effect and ±100 for the full control effect
#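 Antagonism measured as reduced calcium response to an EC80 dopamine addition following 180 s compound pre-read; cells were inducible HEK293 Trex D1 plated overnight at 30 C, read kinetically at 1 cycle/sec.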
# DRD3 agonist = D3 dopamine receptor (human) agonism | P35462 | D3R DiscoveRx beta-arrestin cells, luminescence, 90 min | max activation, % | actives 0.58% (n = 410,000) | AID 652048; in the data active = max activation above about 30%; note: 0% is about no effect
#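 Agonist-mode cell screen: cells plated at 1500/well and incubated overnight at 37 °C, then exposed to library compounds for 90 min at 37 °C. Detection reagent was added for 30–60 min at room temperature, and luminescence was read.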
# D3 antag = D3 dopamine receptor (human) antagonism | AID 652054 | max response, negative = inhibition, % | P35462 | D3R cells, DiscoveRx beta-arrestin luminescence, antagonist mode; hits give low values | actives 2.5% (n = 360,000); in the data active = max response below about -50%; inconclusive = no clear call, values can overlap the other calls; note: % is set by controls: 0 for no effect and ±100 for the full control effect
#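 Cells plated overnight at 1500 cells/well, then exposed to library compounds with dopamine controls for 90 minutes at 37 degrees C. DiscoveRx reagent added for 30–60 minutes at room temperature; luminescence read, quantitative HTS format.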
# D1 agonist = activates the human D1 dopamine receptor | HEK293 T-REx D1 cells, calcium flux, agonist mode | activation, % at 2 µM | actives 1% (n = 360,000) | P21728 | AID 504660; in the data active = activation above about 30%; note: 0% is about no effect
#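 Inducible HEK293 T-REx D1 cells, force-coupled to calcium signalling, were plated at 4000 cells/well with tetracycline and held overnight at 30 C. After no-wash calcium dye loading, compound-evoked calcium rise over 180 s flagged agonists.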
# Active calls of the source: *; ? = inconclusive; nt = no result given.
SMILES,D1 PAM,D1 antag,DRD3 agonist,D3 antag,D1 agonist
CCCSCCCNC(=O)c1ccc(Cn2c(=O)c3cccn3c3cccnc32)cc1,0,-2,12,nt,9
CCOC(=O)N1CCC(NCCNC(=O)c2cccs2)CC1,-6,2,-8,-77*,-1
CCN(CC)CCNC(=O)C12CC3CC(CC(C3)C1)C2,-6,-9,-9,-63*,2
COc1cc(OC)c(OC)cc1CN1CCN(c2ccccc2OC)CC1,-7,-4,-32,-66*,1
O=C(C1CCC(CNS(=O)(=O)c2cccs2)CC1)N1CCN(c2ccc(F)cc2)CC1 (stereo not drawn),-5,19,45*,138,-5
COc1ccc(S(=O)(=O)n2nc(-n3c(C)ccc3C)c3c(F)cccc32)cc1OC,-11,-34*,17,11,9
CCN(CC)c1ccc(NC2=C(Cl)C(=O)c3ccccc3C2=O)cc1,-7,-39*,-28,-82*,1
Cn1nnnc1SCCCNCc1cc(Cl)ccc1OCc1ccc(F)cc1,-1,-20,-18,nt,23
CCN(CC)c1ccc2cc(C(=O)c3cccs3)c(=O)oc2c1,nt,nt,-4,8,nt
Cc1ccc(C2=NN(S(C)(=O)=O)C(c3cccs3)C2)cc1 (stereo not drawn),-11,-48*,-8,3,0
Cc1ccc(-c2nnc(Nc3ccc(O)cc3)c3ccccc23)cc1S(=O)(=O)NC(C)(C)CO,-3,-44*,-8,nt,-1
CN(C)CCNC(=O)C(c1ccccc1)c1ccccc1,-1,5,-13,5,2
O=C(OCn1nnc2ccccc2c1=O)c1ccco1,7,5,-1,-21,-1
CCCn1c(NC(=O)c2cccc(C)c2C)nc2ccccc21,-5,-49*,0,-19,2
Nc1c(C(=O)Nc2ccccc2Br)sc2nc(-c3cccs3)ccc12,-1,-9,9,nt,8
CCc1ccc(-n2c(=O)c3cccnc3n2CC(=O)NCc2ccc(F)cc2)cc1,-6,-36*,1,nt,7
CCCCn1c(=O)[nH]c(=O)c2c1nc(CN1C(=O)c3ccccc3S1(=O)=O)n2CCC,1,0,-1,17,-1
Cc1ccc(NC2=C/C(=N/S(=O)(=O)c3cccs3)c3ccccc3C2=O)cc1C,0,-45*,-3,0,-2
CCOC(=O)C1CSC(CC(=O)Nc2ccc(OC(F)(F)F)cc2)C(=O)N1 (stereo not drawn),-4,-32*,-1,-4,2
CCN(Cc1ccccc1)C(=O)c1cccc(S(=O)(=O)N2CCN(c3ccc(F)cc3)CC2)c1,-3,-63*,-5,7,5
Cc1ccc2ccc3cc(C(=O)N4CCN(c5ccccc5)CC4)nc3c2[nH]1,-1,30,4,nt,20
CCCOc1ccc(Nc2cc(C)nc(C)n2)cc1,-1,-13,10,nt,-3
COc1ccc(CNc2oc(/C=C/c3cccc(OC)c3)nc2C#N)cc1,7,9,-10,nt,6
O=C(Nc1ccc(Cl)cc1F)c1oc(=O)c2ccccc2c1-c1ccccc1,4,12,6,nt,14
CN1CCN(C(=O)c2ccc(CSc3ccc(Cl)cc3)cc2)CC1,-9,-30*,-17,-22,18
SMILES,D1 PAM,D1 antag,DRD3 agonist,D3 antag,D1 agonist
Cc1ccc(C(=O)Cc2nc3ccccc3[nH]2)cc1,-1,-10,-12,-51*,3
Clc1ccc(OCCCCCN2CCCC2)c(Br)c1,-6,-10,-14,-52*,73*
Cc1ccnc(N/C=C(\C#N)c2nc(-c3cccc(Br)c3)cs2)c1,-6,-36*,-1,-7,160*
COc1ccc(C(=O)Nc2nc3ccc(S(=O)(=O)N4CCCC4)cc3s2)cc1,1,-32*,5,nt,1
COc1ccc(CCNC(=O)Cn2c(=O)nc(-c3ccccc3)c3ccccc32)cc1OC,-1,-15,4,nt,0
COc1ccc(C2(C)NC(=O)N(CC3CCCCC3)C2=O)cc1 (stereo not drawn),-5,-52*,-2,16,12
COc1ccc(/C=C\c2onc(C)c2S(=O)(=O)N2CCC(C(=O)Nc3ccc(Cl)cc3)CC2)cc1,5,-17,5,nt,2
COc1cc2c(c(OC)c1OC)-c1c(cc3c(c1OC)OCO3)C[C@@H](C)[C@](C)(O)C2,nt,nt,8,nt,nt
COc1ccc(OC)c(-n2nnnc2SCC(=O)Nc2ccccc2N2CCOCC2)c1,-2,-34*,-1,-23,0
CCN(CC)C(=O)CN(c1cc2c(cc1OC)oc1ccccc12)S(=O)(=O)c1ccccc1,-11,-68*,-15,0,2
CCOCCCNC(=O)C(c1ccc(C)cc1)N(Cc1ccc2c(c1)OCO2)C(=O)c1ccc(NC(C)=O)cc1 (stereo not drawn),0,-12,20,nt,0
O=C(c1nnsc1S(=O)(=O)c1ccc(Cl)cc1)N1CCOCC1,2,10,-8,?,-3
CCC[C@@H](CN1CCC[C@H]1CN1C(N)=NC[C@@H]1Cc1ccccc1)N1C[C@@H](Cc2ccccc2)N(CCCC2CCCC2)C1=N,nt,nt,-55,-64*,nt
O=[S+]([O-])(c1ccc2c(c1)OCCO2)N1CCN([S+](=O)([O-])c2cc(Cl)ccc2F)CC1,17,-12,nt,nt,1
COc1ccc(CNC(=O)COc2cc3c(c4oc(=O)cc(C)c24)CCC(C)(C)O3)cc1,-1,-7,36*,24,3
Cc1cccc(C(=O)NC(=S)NNC(=O)Cc2ccccc2)c1,-1,-13,9,-7,72*
O=C(O)c1ccc(-c2ccccc2C(F)(F)F)o1,1,-3,4,24,0
Cc1ccc(Cl)cc1NC(=O)COC(=O)c1ccccc1O,7,0,-8,-13,2
O=S(=O)(Cc1ccccc1Cl)N1CCN(Cc2ccc3c(c2)OCO3)CC1,4,-34*,-2,16,41*
Cn1c(SCc2c(F)cccc2Cl)nc2ccccc2c1=O,8,24,4,-4,-1
COc1ccc(C)cc1NC(=O)COC(=O)c1ccc(OCc2ccc(Cl)cc2Cl)c(OC)c1,-3,-50*,1,9,1
C/C(=N\NS(=O)(=O)c1ccc(C)c([N+](=O)[O-])c1)c1ccc2c(c1)OCO2,3,4,-14,-19,3
CCc1cnc2c(c1SC(C(C)=O)C(=O)N(C)C)c(=O)n(C)c(=O)n2C (stereo not drawn),0,nt,6,nt,-2
O=C(NC1(C(F)(F)F)C(=O)Nc2c1c(=O)[nH]c(=O)n2-c1ccc(Cl)cc1)c1ccccc1F (stereo not drawn),-1,-17,-6,nt,4
CC1CCN(CCCCOc2cccc(C(C)C)c2)CC1,1,-6,-20,-108*,9
COc1cccc(OCCn2cc(C(C)=O)c3ccccc32)c1,-1,-32*,8,24,23
COc1ccc(NC(=O)c2oc3ccccc3c2NC(=O)c2ccco2)c(OC)c1,0,-13,49*,29,4
COc1cccc(NC(=O)NCc2ccccc2F)c1,-1,-9,1,10,3
C[C@H]1[C@H](c2ccccc2)C[C@@H](C(=O)O)C1(C)C,-11,-16,32*,-17,2
O=c1[nH]c2ccc(NCc3ccc(-c4ccc(Cl)cc4)o3)cc2[nH]1,0,-9,0,nt,-3

# Screens (PubChem)
